Among the data in PubChem BioAssay AID651939 (The Scripps Research Institute Molecular Screening Center, 2012) are IC50 values, retold here.

Some of the results follow. Values without a mark were called inactive. Calls of active or inactive are those of the source. Rule as the data show it: active = IC50 below about 9 µM; inactive = the rest. A value given as a limit tells only on which side of the number the result lay.

The nature of this test: compound binding to PG126 antibody – biochemical, TR-FRET, distinct HIV envelope site, counter-screen for PG9 antibody binder project, dose response (AID 651939). The settings on record: TR-FRET binding to antibody PG126, counterscreen. (In general: TR-FRET usually uses a lanthanide donor and a delayed reading to cut background.)

Turning to `COc1ccc(-c2c(C)nn3c(N4CCC(C(=O)N5CCCCC5)CC4)cc(C)nc23)cc1OC`, the IC50 was above 67 µM.
For `O=C(Nc1nnc(-c2ccccc2F)s1)c1ccccc1F` the value was 17.9 µM; for `CC1(C)Cc2ccccc2-c2[nH]c(=S)[nH]c(=O)c21`, 66.1 µM; for `Cc1cccc(Nc2nc3c(S(=O)(=O)c4ccccc4)nnn3c3ccccc23)c1C`, 3.75 µM (active).
For `COC(=O)C1=C(C)N(Cc2ccccc2C(F)(F)F)C(=NCc2ccc(OC)cc2)NC1c1cccc(C(F)(F)F)c1` (configuration not stated) the value was above 67 µM; for `S=c1[nH]c2ccccc2c2ccccc12`, 60.4 µM.
Consider `O=C(Oc1ccccc1)Oc1ccc2c(c1)oc(=O)c1ccccc12`, for which the half-maximal inhibitory concentration (IC50) is 4.13 µM (active).

The IC50 is the point on the concentration scale where inhibition reaches its midpoint.
